Results from PubChem BioAssay (Tox21).
Results filed as inconclusive are left out. Calls of active or inactive are those of the source. Calls follow the shape of the dose curve; as a rule, active = well fitted curve in the direction sought with a large enough effect in the repeat runs; inconclusive = weak or mixed curves; inactive = no such curve, though single readings can be large; an effect the other way counts as inactive or inconclusive.

Experiments:
[1] = Caspase-3/7 induction in CHO-K1 cells by small molecules, qHTS cell viability counter screen (AID 1346979); also: nearly all actives have a fitted effect of over 35% in size; also: potency is read from the fitted curve at half-maximal effect
Summary of the method: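 Cytotoxicity counter screen: CellTiter-Fluor added to compound-treated wild-type CHO-K1 cells at 16 h (37C, 5% CO2), fluorescence measured 1 h later; same wells as caspase-3/7 measurement.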

[2] = Caspase-3/7 induction in CHO-K1 cells by small molecules, qHTS assay (AID 1346980); also: nearly all actives have a fitted effect of over 15% in size
Summary of the method: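 Wild-type CHO-K1 cells exposed to compounds for 17hr at 37 C, 5% CO2. Caspase-3/7 activity then measured by Caspase-Glo 3/7 luminescence after 30min at room temperature.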

[3] = Caspase-3/7 induction in HepG2 cells by small molecules, qHTS cell viability counter screen (AID 1346981); also: nearly all actives have a fitted effect of over 30% in size; also: potency is read from the fitted curve at half-maximal effect; as to activity change, negative = cytotoxicity: series mostly up to about 92 µM
Summary of the method: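 Counter screen for cytotoxicity: HepG2 exposed 16 hr to compounds, then CellTiter-Fluor viability signal (fluorescence, 1 hr reagent incubation).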

[4] = Caspase-3/7 induction in HepG2 cells by small molecules, qHTS assay (AID 1346978); also: nearly all actives have a fitted effect of over 15% in size
Summary of the method: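 Wild-type HepG2 cells, 2,000/well, settled 5 hr at 37 C and 5% CO2, then compound-treated for 17 hr; caspase-3/7 activity read by luminescent Caspase-Glo 3/7 after 30 min at room temperature.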

[5] = molecular target: Cytochrome P450 2C19 (Homo sapiens) (UniProt P33261); assay: Cytochrome P450 Family 2 Subfamily C Member 19 (CYP2C19) small molecule antagonists: luciferase reporter qHTS assay (AID 1671197); also: nearly all actives have a fitted effect of over 65% in size; also: potency is read from the fitted curve at half-maximal effect; as to activity change, negative = inhibition: series mostly up to about 120 µM
Chain of Cytochrome P450 2C19 (Homo sapiens) (P33261 whole entry, looked up): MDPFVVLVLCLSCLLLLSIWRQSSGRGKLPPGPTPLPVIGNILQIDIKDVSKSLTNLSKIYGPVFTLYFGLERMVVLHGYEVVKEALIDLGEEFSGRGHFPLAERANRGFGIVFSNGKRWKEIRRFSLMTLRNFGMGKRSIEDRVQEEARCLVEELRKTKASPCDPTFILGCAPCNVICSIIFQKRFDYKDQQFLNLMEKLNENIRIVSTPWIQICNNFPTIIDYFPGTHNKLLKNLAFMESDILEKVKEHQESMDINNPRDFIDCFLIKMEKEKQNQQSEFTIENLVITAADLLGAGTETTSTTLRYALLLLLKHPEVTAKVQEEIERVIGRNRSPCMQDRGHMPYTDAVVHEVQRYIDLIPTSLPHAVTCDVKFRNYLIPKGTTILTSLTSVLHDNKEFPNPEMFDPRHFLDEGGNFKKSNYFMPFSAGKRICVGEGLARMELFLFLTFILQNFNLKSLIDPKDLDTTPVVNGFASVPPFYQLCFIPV
Summary of the method: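 Light output is proportional to CYP2C19 activity: proluciferin substrate is converted to luciferin, then detected by a luciferin detection reagent that also stops the 1 h, 37C NADPH-driven reaction. Ketoconazole serves as positive control.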

[6] = molecular target: Cytochrome P450 1A2 (Homo sapiens) (UniProt P05177); assay: Cytochrome P450 Family 1 Subfamily A Member 2 (CYP1A2) small molecule antagonists: luciferase reporter qHTS assay (AID 1671199); also: nearly all actives have a fitted effect of over 50% in size; also: potency is read from the fitted curve at half-maximal effect; as to activity change, negative = inhibition: series mostly up to about 120 µM
Chain of Cytochrome P450 1A2 (Homo sapiens) (P05177 whole entry, looked up): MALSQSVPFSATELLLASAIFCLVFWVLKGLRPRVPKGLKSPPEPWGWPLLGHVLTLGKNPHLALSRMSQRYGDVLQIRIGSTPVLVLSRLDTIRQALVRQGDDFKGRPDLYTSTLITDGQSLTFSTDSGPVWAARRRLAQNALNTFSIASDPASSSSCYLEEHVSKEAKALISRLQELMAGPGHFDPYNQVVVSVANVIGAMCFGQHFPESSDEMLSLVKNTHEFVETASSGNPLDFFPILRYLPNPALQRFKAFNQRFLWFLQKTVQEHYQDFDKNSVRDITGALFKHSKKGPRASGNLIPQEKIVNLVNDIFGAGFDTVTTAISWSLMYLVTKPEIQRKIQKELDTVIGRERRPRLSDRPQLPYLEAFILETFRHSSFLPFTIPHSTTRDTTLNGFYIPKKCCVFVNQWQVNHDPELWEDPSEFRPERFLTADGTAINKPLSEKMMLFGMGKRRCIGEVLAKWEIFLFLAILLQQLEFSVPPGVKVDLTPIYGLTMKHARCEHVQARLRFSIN
Summary of the method: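 Signal from luciferin formed by CYP1A2 from a proluciferin substrate is read as luminescence, expressed in relative luminescence units. Compounds sit with enzyme 10 min, NADPH-driven reaction runs 1 h, all at room temperature.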

[7] = molecular target: Voltage-gated inwardly rectifying potassium channel KCNH2 (Homo sapiens) (UniProt Q12809); assay: Human Ether-a-go-go-Related Gene (hERG) channel small molecule antagonists: fluorescence cell-based qHTS assay (AID 1671200); also: nearly all actives have a fitted effect of over 50% in size; also: potency is read from the fitted curve at half-maximal effect; as to activity change, negative = inhibition: series mostly up to about 77 µM
Chain of Voltage-gated inwardly rectifying potassium channel KCNH2 (Homo sapiens) (Q12809 whole entry, looked up): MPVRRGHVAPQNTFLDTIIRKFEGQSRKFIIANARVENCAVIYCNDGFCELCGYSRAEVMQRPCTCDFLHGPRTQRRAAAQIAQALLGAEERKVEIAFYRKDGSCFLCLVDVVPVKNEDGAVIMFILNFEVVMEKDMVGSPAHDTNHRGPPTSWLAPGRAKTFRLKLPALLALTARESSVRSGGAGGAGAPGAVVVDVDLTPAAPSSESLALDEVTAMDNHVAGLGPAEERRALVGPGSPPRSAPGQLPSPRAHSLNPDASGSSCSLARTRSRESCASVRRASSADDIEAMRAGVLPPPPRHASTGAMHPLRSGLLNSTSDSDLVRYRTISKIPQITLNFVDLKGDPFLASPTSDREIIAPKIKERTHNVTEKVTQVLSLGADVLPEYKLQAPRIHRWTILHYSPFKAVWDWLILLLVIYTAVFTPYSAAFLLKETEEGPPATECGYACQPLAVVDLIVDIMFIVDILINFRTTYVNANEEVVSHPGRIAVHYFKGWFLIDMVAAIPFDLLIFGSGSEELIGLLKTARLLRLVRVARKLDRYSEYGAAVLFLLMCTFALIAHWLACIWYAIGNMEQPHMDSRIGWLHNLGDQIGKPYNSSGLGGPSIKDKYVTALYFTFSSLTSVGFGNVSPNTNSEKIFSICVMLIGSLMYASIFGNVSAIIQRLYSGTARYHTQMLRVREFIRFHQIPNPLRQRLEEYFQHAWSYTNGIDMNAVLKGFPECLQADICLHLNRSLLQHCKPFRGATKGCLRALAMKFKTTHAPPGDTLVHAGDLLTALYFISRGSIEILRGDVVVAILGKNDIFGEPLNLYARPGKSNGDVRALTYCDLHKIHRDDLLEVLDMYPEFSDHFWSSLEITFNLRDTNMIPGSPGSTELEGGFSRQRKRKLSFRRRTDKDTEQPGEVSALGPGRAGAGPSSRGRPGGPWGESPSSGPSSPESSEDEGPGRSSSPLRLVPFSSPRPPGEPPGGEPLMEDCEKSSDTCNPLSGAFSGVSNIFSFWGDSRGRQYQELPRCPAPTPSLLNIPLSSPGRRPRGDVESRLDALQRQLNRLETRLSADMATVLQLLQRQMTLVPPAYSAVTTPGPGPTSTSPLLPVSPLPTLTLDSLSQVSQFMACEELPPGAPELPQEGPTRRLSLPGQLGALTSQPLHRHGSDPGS
Summary of the method: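 Thallium flux as potassium surrogate: FluxOR II dye loaded 1 h at room temperature into hERG-expressing U2OS cells, then stimulus buffer added after 10 min. Kinetic 480 nm excitation/540 nm emission read, 2 min.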

[8] = molecular target: Cytochrome P450 3A4 (Homo sapiens) (UniProt P08684); assay: Cytochrome P450 Family 3 Subfamily A Member 4 (CYP3A4) small molecule antagonists: luciferase reporter qHTS assay (AID 1671201); also: nearly all actives have a fitted effect of over 50% in size; also: potency is read from the fitted curve at half-maximal effect; as to activity change, negative = inhibition: series mostly up to about 120 µM
Chain of Cytochrome P450 3A4 (Homo sapiens) (P08684 whole entry, looked up): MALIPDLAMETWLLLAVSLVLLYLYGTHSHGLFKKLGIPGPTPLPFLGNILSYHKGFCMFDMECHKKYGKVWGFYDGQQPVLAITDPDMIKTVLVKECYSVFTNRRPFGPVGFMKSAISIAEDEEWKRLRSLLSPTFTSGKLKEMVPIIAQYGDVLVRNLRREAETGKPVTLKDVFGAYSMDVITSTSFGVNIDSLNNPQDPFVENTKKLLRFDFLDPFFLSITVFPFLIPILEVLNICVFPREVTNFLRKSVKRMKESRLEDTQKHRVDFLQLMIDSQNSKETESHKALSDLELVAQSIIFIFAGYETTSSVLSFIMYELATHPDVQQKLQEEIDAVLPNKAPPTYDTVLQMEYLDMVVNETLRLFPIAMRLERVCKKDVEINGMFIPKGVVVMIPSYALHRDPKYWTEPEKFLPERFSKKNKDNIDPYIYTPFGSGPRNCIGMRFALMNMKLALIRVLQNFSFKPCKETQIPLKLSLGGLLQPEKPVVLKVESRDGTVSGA
Summary of the method: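 Recombinant human CYP3A4 converts a proluciferin substrate to luciferin over 1 h at room temperature after NADPH regeneration solution is added (compound preincubated 10 min); detection reagent stops reaction, luminescence read 20 min later as relative units.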

[9] = molecular target: Cytochrome P450 2D6 (Homo sapiens) (UniProt P10635); assay: Cytochrome P450 Family 2 Subfamily D Member 6 (CYP2D6) small molecule antagonists: luciferase reporter qHTS assay (AID 1671196); also: nearly all actives have a fitted effect of over 50% in size; also: potency is read from the fitted curve at half-maximal effect; as to activity change, negative = inhibition: series mostly up to about 120 µM
Chain of Cytochrome P450 2D6 (Homo sapiens) (P10635 whole entry, looked up): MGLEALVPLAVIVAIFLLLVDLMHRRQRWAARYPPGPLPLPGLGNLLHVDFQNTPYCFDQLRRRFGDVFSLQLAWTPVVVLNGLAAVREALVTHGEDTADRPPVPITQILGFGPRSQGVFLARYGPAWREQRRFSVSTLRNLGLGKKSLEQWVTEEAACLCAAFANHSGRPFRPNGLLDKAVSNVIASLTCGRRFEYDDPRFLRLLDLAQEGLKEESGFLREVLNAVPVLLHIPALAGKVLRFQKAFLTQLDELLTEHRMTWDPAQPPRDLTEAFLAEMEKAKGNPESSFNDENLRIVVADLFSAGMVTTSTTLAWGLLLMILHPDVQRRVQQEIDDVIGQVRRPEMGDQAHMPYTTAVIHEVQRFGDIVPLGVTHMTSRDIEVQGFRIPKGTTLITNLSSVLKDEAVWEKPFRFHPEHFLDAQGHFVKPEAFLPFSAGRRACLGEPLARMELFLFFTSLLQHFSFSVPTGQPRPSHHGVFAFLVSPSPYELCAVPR
Summary of the method: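 Inhibition of CYP2D6 was gauged by loss of luminescence, since light produced tracks the luciferin generated from a proluciferin substrate. A 10 min room-temperature preincubation preceded 1 h NADPH-supported turnover.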

[10] = molecular target: Cytochrome P450 2C9 (Homo sapiens) (UniProt P11712); assay: Cytochrome P450 Family 2 Subfamily C Member 9 (CYP2C9) small molecule antagonists: luciferase reporter qHTS assay (AID 1671198); also: nearly all actives have a fitted effect of over 50% in size; also: potency is read from the fitted curve at half-maximal effect; as to activity change, negative = inhibition: series mostly up to about 120 µM
Chain of Cytochrome P450 2C9 (Homo sapiens) (P11712 whole entry, looked up): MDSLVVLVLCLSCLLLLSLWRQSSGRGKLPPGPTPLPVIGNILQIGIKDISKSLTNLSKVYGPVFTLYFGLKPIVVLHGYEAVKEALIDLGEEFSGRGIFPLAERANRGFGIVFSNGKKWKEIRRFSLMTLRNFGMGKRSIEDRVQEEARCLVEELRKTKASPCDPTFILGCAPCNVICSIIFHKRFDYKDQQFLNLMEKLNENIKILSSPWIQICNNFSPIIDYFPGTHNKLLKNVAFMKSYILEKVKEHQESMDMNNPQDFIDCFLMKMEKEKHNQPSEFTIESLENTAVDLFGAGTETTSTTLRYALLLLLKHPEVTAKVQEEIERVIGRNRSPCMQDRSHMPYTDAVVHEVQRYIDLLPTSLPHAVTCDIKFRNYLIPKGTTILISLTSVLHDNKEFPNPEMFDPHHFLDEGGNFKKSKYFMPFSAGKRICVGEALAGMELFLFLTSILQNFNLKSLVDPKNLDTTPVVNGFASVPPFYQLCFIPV
Summary of the method: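 P450-Glo proluciferin substrate with CYP2C9 enzyme; 10 min RT preincubation, then NADPH regeneration 1 h at 37C; luciferin detection reagent 20 min RT, luminescence in relative luminescence units.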

[11] = molecular target: Nuclear receptor subfamily 1 group I member 2 (Homo sapiens) (UniProt O75469); assay: Human pregnane X receptor (PXR) small molecule agonists, qHTS assay (AID 1346982); also: nearly all actives have a fitted effect of over 35% in size; also: potency is read from the fitted curve at half-maximal effect
Chain of Nuclear receptor subfamily 1 group I member 2 (Homo sapiens) (O75469 whole entry, looked up): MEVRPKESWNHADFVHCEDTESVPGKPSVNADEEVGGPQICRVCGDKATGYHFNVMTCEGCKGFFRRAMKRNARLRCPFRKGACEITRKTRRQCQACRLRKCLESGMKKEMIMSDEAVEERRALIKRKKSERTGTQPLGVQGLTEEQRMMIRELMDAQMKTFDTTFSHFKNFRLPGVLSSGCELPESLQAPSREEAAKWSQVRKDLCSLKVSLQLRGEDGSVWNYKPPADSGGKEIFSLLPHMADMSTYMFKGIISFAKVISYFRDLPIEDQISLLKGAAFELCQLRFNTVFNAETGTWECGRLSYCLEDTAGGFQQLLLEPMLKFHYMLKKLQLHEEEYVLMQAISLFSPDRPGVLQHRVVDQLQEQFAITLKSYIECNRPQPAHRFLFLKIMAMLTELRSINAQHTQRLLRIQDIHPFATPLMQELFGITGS
Summary of the method: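 Luminescence (ONE-Glo, 30 min RT) after 24 hr compound exposure of PXR-Luc HepG2 cells; cells rested 5 hr post-plating in 5% charcoal-stripped FBS medium.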

[12] = molecular target: Nuclear receptor subfamily 1 group I member 2 (Rattus norvegicus) (UniProt Q9R1A7); assay: Rat pregnane X receptor (rPXR) activation by small molecules, qHTS assay (AID 1346983); details: rPXR luciferase reporter cells, One-Glo luminescence, 24 h; max activation: stronger effect = higher value; also: nearly all actives have a fitted effect of over 20% in size; also: potency is read from the fitted curve at half-maximal effect
Chain of Nuclear receptor subfamily 1 group I member 2 (Rattus norvegicus) (Q9R1A7 whole entry, looked up): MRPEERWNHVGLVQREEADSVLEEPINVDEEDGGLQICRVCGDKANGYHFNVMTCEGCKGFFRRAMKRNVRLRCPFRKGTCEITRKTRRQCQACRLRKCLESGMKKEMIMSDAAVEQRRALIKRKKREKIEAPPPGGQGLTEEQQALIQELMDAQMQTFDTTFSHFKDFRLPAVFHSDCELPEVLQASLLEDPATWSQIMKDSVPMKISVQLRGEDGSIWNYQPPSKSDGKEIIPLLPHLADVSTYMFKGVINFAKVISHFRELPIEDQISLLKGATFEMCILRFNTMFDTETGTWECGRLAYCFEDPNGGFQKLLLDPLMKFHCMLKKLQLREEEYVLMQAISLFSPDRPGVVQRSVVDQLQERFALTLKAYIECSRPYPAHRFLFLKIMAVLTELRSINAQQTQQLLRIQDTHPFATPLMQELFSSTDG
Summary of the method: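 Cell-based rPXR activation assay: rPXR cells, 2,000 per well, rested 5hr at 37 C, then exposed to compounds in DMSO for 24 hr at 37 C. Luciferase activity read by One-Glo luminescence after 30 min at room temperature.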

[13] = molecular target: Nuclear receptor subfamily 1 group I member 2 (Homo sapiens) (UniProt O75469); assay: Human pregnane X receptor (PXR) activation by small molecules, qHTS assay (AID 1346985); also: nearly all actives have a fitted effect of over 40% in size; also: potency is read from the fitted curve at half-maximal effect
Summary of the method: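 DPX-2 cells (HepG2 co-transfected with a PXR response element and a CYP3A4-promoter luciferase construct) were seeded at 2,000 per well, rested 5 hr at 37C, then exposed to DMSO-dissolved compounds for 24 hr. Activation was read as luciferase luminescence.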

[14] = molecular target: Nuclear receptor subfamily 1 group I member 2 (Homo sapiens) (UniProt O75469); assay: CYP3A4 induction through human pregnane X receptor (PXR) by small molecules, qHTS assay (AID 1346984); also: nearly all actives have a fitted effect of over 40% in size; also: potency is read from the fitted curve at half-maximal effect
Summary of the method: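 DPX-2 reporter cells; 24h cpd, 37C; Luciferin-IPA 3uM final x3h; One-Glo 30 min RT; lumi read.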
% is scaled to controls: 0 for no effect and ±100 for the full control effect.

CN1CCC(OC(c2ccccc2)c2ccccc2)CC1
inactive: Potency [1] | Potency [2] | Potency [3]

O=S(=O)(O)c1ccc(O)c2ncccc12
inactive: outcome [4] | Potency [2] | Potency [5] | Potency [6] | Potency [7] | Potency [8]

CCCCCOC(=O)c1ccc(O)cc1
active: Potency [9] 71.8 µM | Potency [5] 28.6 µM | Potency [10] 36 µM | Potency [6] 2.55 µM
inactive: outcome [4] | Potency [2] | Potency [3]

O=C(/C=C/c1ccc(O)c(O)c1)O[C@@H]1C[C@](O)(C(=O)O)C[C@@H](O)[C@H]1O
inactive: outcome [4] | Potency [2] | Potency [3] | Potency [11] | Potency [9] | Potency [10] | Potency [7] | Potency [8]
active: Potency [5] 80.9 µM

Cc1ccc(C(C)c2ccc(C)c(C)c2)cc1C
active: Potency [5] 7.1 µM | Potency [10] 11.2 µM
inactive: outcome [4] | Potency [1] | Potency [3] | Potency [9] | Potency [8]

CCCCCCCCCCCCCCCCCBr
inactive: caspase activation [4] 0.0731% [at 19 µM] | activity change, negative = cytotoxicity [1] 6.07% [at 19 µM] | activity change, negative = cytotoxicity [3] 2.8% [at 19 µM] | activity change, negative = inhibition [9] -1.15% [at 23.6 µM] | activity change, negative = inhibition [5] 4.88% [at 23.6 µM] | activity change, negative = inhibition [10] 0.482% [at 23.6 µM] | activity change, negative = inhibition [6] -12.4% [at 23.6 µM] | activity change, negative = inhibition [7] 7.46% [at 15.8 µM] | activity change, negative = inhibition [8] 1.19% [at 23.6 µM]

CN(C)CC[C@@H](c1ccc(Br)cc1)c1ccccn1
active: Potency [9] 3.89 µM | Potency [6] 24.5 µM
inactive: Potency [1] | Potency [2] | Potency [3] | Potency [11] | max activation [12] -1.37% | Potency [13] | Potency [5] | Potency [10] | Potency [8]

CCCOc1ccc2nc(NC(=O)OC)[nH]c2c1
active: Potency [11] 3.76 µM
inactive: outcome [4] | Potency [3] | Potency [9] | Potency [5] | Potency [10] | Potency [6] | Potency [7] | Potency [8]

Oc1ccc(C(O)CNCCCCCCNCC(O)c2ccc(O)c(O)c2)cc1O (configuration not stated)
inactive: outcome [4] | Potency [2] | Potency [3] | Potency [11] | max activation [12] -3.6% | Potency [14] | Potency [13] | Potency [5] | Potency [7] | Potency [8]

C=CC(C)(CCC=C(C)C)OC(=O)c1ccccc1 (configuration not stated)
inactive: Potency [1] | Potency [2] | Potency [9]
active: Potency [5] 15.9 µM | Potency [10] 17.8 µM | Potency [6] 39.9 µM | Potency [8] 31.7 µM

CCN(CC)C(C)CN1c2ccccc2Sc2ccccc21 (configuration not stated)
inactive: Potency [1] | Potency [3] | Potency [11] | max activation [12] -0.328% | Potency [13] | Potency [8]
active: Potency [14] 3.98 µM | Potency [9] 30.9 µM | Potency [5] 34.7 µM | Potency [6] 7.76 µM

CCOC(=O)[C@H](CCc1ccccc1)N[C@H]1CCc2ccccc2N(CC(=O)O)C1=O
inactive: Potency [2]
active: Potency [1] 23.7 µM | Potency [11] 23.7 µM | Potency [14] 10 µM | Potency [5] 6.92 µM | Potency [10] 8.71 µM | Potency [6] 12.9 µM

Cc1cccc(OCCOc2cccc(C)c2)c1
inactive: Potency [1] | Potency [2] | Potency [3] | Potency [9] | Potency [7]
active: Potency [11] 18.3 µM | Potency [5] 3.77 µM | Potency [6] 8.45 µM

Nc1ccc(C(=O)Nc2ccccc2N)cc1
inactive: Potency [2] | Potency [3] | Potency [14] | Potency [9] | Potency [5] | Potency [10] | Potency [6] | Potency [7] | Potency [8]
active: Potency [11] 8.41 µM | Potency [12] 3.55 µM | Potency [13] 11.2 µM

O=C(O)c1cn(C2CC2)c2cc(Cl)c(F)cc2c1=O
inactive: Potency [1] | Potency [2] | Potency [3] | Potency [9] | Potency [5] | Potency [10] | Potency [8]

CC(C)(C)C(=O)OCOP(=O)(COCCn1cnc2c(N)ncnc21)OCOC(=O)C(C)(C)C
active: Potency [11] 11.9 µM
inactive: Potency [2] | Potency [3] | max activation [12] -2.44% | Potency [14] | Potency [13] | Potency [9] | Potency [5] | Potency [10] | Potency [6] | Potency [7]

CCOC(=O)CC(C)C
inactive: Potency [1] | Potency [2] | Potency [3] | Potency [11] | Potency [9] | Potency [5] | Potency [10] | Potency [6] | Potency [7] | Potency [8]

CCN(CC)C(C)=O
inactive: Potency [1] | Potency [2] | Potency [3] | Potency [5] | Potency [10] | Potency [8]

CC(C)c1ccccc1C(C)C
active: Potency [5] 39.9 µM | Potency [10] 39.9 µM | Potency [6] 35.6 µM | Potency [8] 22.5 µM
inactive: Potency [1] | Potency [2] | Potency [3]

O=C(O)C(c1ccc(Cl)cc1)c1ccc(Cl)cc1
active: Potency [5] 28.3 µM | Potency [10] 15.9 µM
inactive: Potency [1] | Potency [2] | Potency [3] | Potency [11] | Potency [9] | Potency [6] | Potency [7]

CN1CCN(C2=Nc3cc(Cl)ccc3Nc3ccccc32)CC1
inactive: Potency [2] | Potency [5] | Potency [6]
active: Potency [3] 23.7 µM

N=C(N=C(N)N)N1CCOCC1
inactive: Potency [1] | Potency [3] | Potency [11] | max activation [12] -1.18% | Potency [14] | Potency [13] | Potency [9] | Potency [10] | Potency [7] | Potency [8]

CC(Cc1cccc(C(F)(F)F)c1)NCCOC(=O)c1ccccc1 (configuration not stated)
inactive: Potency [2] | Potency [3] | max activation [12] -0.287% | Potency [14] | Potency [13]
active: Potency [9] 0.0977 µM | Potency [10] 27.5 µM | Potency [7] 8.49 µM
